Experiment [1] is described as follows: qHTS assay to identify small molecule agonists of the constitutive androstane receptor (CAR) signaling pathway - cell viability counter screen (AID 1224836). Note: % is set by controls: 0 for no effect and ±100 for the full control effect; nearly all actives have a fitted effect of over 45% in size. Summed up: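 Fluorescence from CellTiter-Fluor indicates live cells after 23 h exposure. The human hepatoma line expresses hCAR and a CYP2B6-2.2kb reporter. Incubation medium contains 0.75 uM PK11195 (final).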
A general note: In qHTS, concentration-response curves come from the screen itself.

The nature of experiment [2]: qHTS assay to identify small molecule antagonists of the constitutive androstane receptor (CAR) signaling pathway - cell viability counter screen (AID 1224837). Note: % is set by controls: 0 for no effect and ±100 for the full control effect; nearly all actives have a fitted effect of over 45% in size. Summed up: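 To flag cytotoxic false antagonists, HepG2 hCAR/CYP2B6-2.2kb cells were treated 23 hr with 15-concentration compound series and 50 nM CITCO at 37 C/5% CO2; CellTiter-Fluor fluorescence was the measured end point.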

The target in experiment [3] is Nuclear receptor subfamily 1 group I member 3 (Homo sapiens) (UniProt Q14994). The experiment in a line: qHTS assay to identify small molecule antagonists of the constitutive androstane receptor (CAR) signaling pathway (AID 1224838). For activity, negative = inhibition: % is set by controls: 0 for no effect and ±100 for the full control effect.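 Note: HepG2 cells stably expressing hCAR with CYP2B6 luciferase reporter stimulated by CITCO; nearly all actives have a fitted effect of over 40% in size.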 Note: potency is the fitted concentration of half-maximal effect. Summed up: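 Human hepatoma HepG2 cells expressing hCAR and a CYP2B6 promoter (2.2 kb) luciferase construct; compound titration (15 points) with 50 nM CITCO final, 24 h at 37 C/5% CO2; luminescence via ONE-Glo after 30 min at room temperature.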
Sequence of Nuclear receptor subfamily 1 group I member 3 (Homo sapiens) (Q14994 whole entry, looked up): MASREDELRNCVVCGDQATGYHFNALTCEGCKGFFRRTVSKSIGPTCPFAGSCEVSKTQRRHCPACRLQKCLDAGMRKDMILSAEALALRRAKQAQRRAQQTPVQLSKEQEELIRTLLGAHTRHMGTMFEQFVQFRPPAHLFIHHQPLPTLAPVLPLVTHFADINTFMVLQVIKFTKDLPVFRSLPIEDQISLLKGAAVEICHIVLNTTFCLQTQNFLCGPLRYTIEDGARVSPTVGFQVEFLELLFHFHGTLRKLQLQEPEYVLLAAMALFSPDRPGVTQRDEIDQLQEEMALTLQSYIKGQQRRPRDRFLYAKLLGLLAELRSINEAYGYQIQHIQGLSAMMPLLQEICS

Experiment [4] in a line: qHTS assay to identify small molecule antagonists of the estrogen related receptor signaling pathway with the pleiotropic PPARgamma coactivator (PGC) from Tox21 10K library - cell viability counter screen (AID 1224840; active = well fitted cell-killing curve with a large enough effect in the repeat runs, not every such curve was filed as active; note: nearly all actives have a fitted effect of over 40% in size; note: potency is the fitted concentration of half-maximal effect; for viability change, negative = cytotoxic: % is set by controls: 0 for no effect and ±100 for the full control effect). Summed up: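 Seeded PGC/ERR cells (2,000/well, 6 h, 37 C/5% CO2) get compound by pin tool; 17.5 h incubation at 37 C; CellTiter-Fluor added, 30 min, fluorescence measured.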

Experiment [5] can be described thus: qHTS assay to identify small molecule agonists of the hypoxia (HIF-1) signaling pathway - cell viability counter screen (AID 1224844; calls by dose curve; note: nearly all actives have a fitted effect of over 50% in size; note: potency is the fitted concentration of half-maximal effect; for activity change, negative = cytotoxicity: % is set by controls: 0 for no effect and ±100 for the full control effect). Summed up:
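HRE-bla ME-180; 0.5% dFBS; cpd 17 h, 37C, 5% CO2; CellTiter-Glo lum., 30 min RT, post-FRET read, same wells.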

A short description of experiment [6]: qHTS assay to identify small molecule agonists of H2AX (AID 1224845; active = well fitted activation curve with a large enough effect in the signal ratio in the repeat runs, not every such curve was filed as active; the % refers to the signal ratio; note: potency is the fitted concentration of half-maximal effect). The method, boiled down:
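Wild-type CHO-K1 cells plated overnight, then exposed 3 hr at 37C to compounds at 15 concentrations (0.76% DMSO). Lysed, then HTRF anti-pH2AX(S139)-cryptate/anti-H2AX-d2 detection after 24 hr at room temperature; emissions 665 and 620 nm.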

Experiment [7] in a line: qHTS assay to identify small molecule agonists of H2AX - cell viability counter screen (AID 1224847; calls by dose curve; note: top concentration of the series differs between compounds; % is set by controls: 0 for no effect and ±100 for the full control effect; nearly all actives have a fitted effect of over 30% in size). The method, boiled down: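 Viability of CHO-K1 (wild type) cells after 3 hr compound exposure was measured by CellTiter-Glo luminescence.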
The nature of experiment [8]: qHTS RealTime-Glo MT Cell Viability Assay in HEK293 cells - 32 hour (AID 1224868). Note: nearly all actives have a fitted effect of over 50% in size. Note: potency is the fitted concentration of half-maximal effect. The method, boiled down: (§1)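 Homogeneous bioluminescent viability format in HEK293 cells (600 cells/well). Following 5 h at 37 C/5% CO2, 23 nL compound was pintooled; the signal was measured repeatedly during 40 h incubation.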
Experiment [9] in a line: A CellTox Green Cytotoxicity Assay to monitor cytotoxicity in HEK293 cells - 0 hour (AID 1224869). Note: % is set by controls: 0 for no effect and ±100 for the full control effect; nearly all actives have a fitted effect of over 50% in size. The method, boiled down: (§2)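 Tox21 screen in HEK293: membrane-impermeant cyanine dye fluoresces on binding dead-cell DNA; compound pinned 5 h post-seeding, plates held at 37 C, signal read repeatedly through 40 h.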
Experiment [10] deals with Thyrotropin receptor (Homo sapiens) (UniProt P16473). The experiment in a line: qHTS assay to identify small molecule agonists of the thyroid stimulating hormone receptor (TSHR) signaling pathway (AID 1224843; calls by dose curve; note: % is set by controls: 0 for no effect and ±100 for the full control effect; nearly all actives have a fitted effect of over 45% in size). The method, boiled down:
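Compounds are titrated over 15 concentrations, in triplicate, onto TSHR-HEK293 cells seeded at 800/well. Plates sit 30 min at room temperature before cAMP-d2 and anti-cAMP cryptate are added; signal is read after a further hour.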

Experiment [11] in a line: qHTS assay to identify small molecule agonists of the hypoxia (HIF-1) signaling pathway (AID 1224846; active = well fitted activation curve with a large enough effect in the signal ratio in the repeat runs, not every such curve was filed as active; the % refers to the signal ratio; note: % is set by controls: 0 for no effect and ±100 for the full control effect). The method, boiled down:
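Reporter induction in HRE-bla ME-180 cells is taken as agonism: cells sit 5 hrs after plating, receive compounds or DMSO only, incubate 17 hrs at 37C under 5% CO2, and are loaded with CCF4-AM for beta-lactamase FRET measurement.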

A short description of experiment [12]: qHTS RealTime-Glo MT Cell Viability Assay in HepG2 cells - 24 hour (AID 1224867). Note: nearly all actives have a fitted effect of over 50% in size. Note: potency is the fitted concentration of half-maximal effect. The method, boiled down:
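Cell number in HepG2 cultures estimated from NanoLuc luminescence generated by metabolic reduction of a prosubstrate by living cells. The homogeneous, nonlytic format allowed repeated reads at 0, 8, 16, 24, 32 and 40 h of compound exposure.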

Experiment [13] can be described thus: qHTS RealTime-Glo MT Cell Viability Assay in HepG2 cells - 40 hour (AID 1224870). Note: nearly all actives have a fitted effect of over 50% in size. Note: potency is the fitted concentration of half-maximal effect. Summed up: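 HepG2 cells mixed with RealTime-Glo MT reagents (NanoLuc plus cell-permeant prosubstrate) were seeded at 600 cells/well, incubated 5 h at 37 C/5% CO2, then pinned with compounds in DMSO; nonlytic luminescence tracked viability during 40 h treatment.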
Experiment [14] can be described thus: A CellTox Green Cytotoxicity Assay to monitor cytotoxicity in HEK293 cells - 40 hour (AID 1224871). Note: nearly all actives have a fitted effect of over 45% in size. Note: potency is the fitted concentration of half-maximal effect. Summed up:
as §2

Experiment [15] is described as follows: qHTS RealTime-Glo MT Cell Viability Assay in HEK293 cells - 16 hour (AID 1224872). Summed up:
as §1

The target in experiment [16] is Nuclear receptor subfamily 1 group I member 3 (Homo sapiens) (UniProt Q14994). The experiment in a line: qHTS assay to identify small molecule agonists of the constitutive androstane receptor (CAR) signaling pathway (AID 1224839).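 Note: HepG2 cells stably carrying human CAR and a CYP2B6 luciferase reporter; % is set by controls: 0 for no effect and ±100 for the full control effect; nearly all actives have a fitted effect of over 15% in size.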 Summed up: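 Stable hCAR/CYP2B6-2.2kb HepG2 line in DMEM with 10% FBS; compounds (15 concentrations) and 0.75 uM PK11195 final, 24 h at 37 C/5% CO2, then ONE-Glo luminescence after 30 min.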

A short description of experiment [17]: qHTS assay to identify small molecule antagonists of the estrogen related receptor signaling pathway with the pleiotropic PPARgamma coactivator (PGC) from Tox21 10K library (AID 1224841; call rule not given here; note: potency is the fitted concentration of half-maximal effect). The method, boiled down: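 Test chemicals dissolved in DMSO were applied to pre-incubated (6 h) PGC/ERR cells at 2,000 cells/well for an 18 h, 37 C treatment; reporter luminescence was then read using One-Glo.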

A short description of experiment [18]: qHTS assay to identify small molecule agonists of the estrogen related receptor signaling pathway with the pleiotropic PPARgamma coactivator (PGC) from Tox21 10K library (AID 1224842). Note: % is set by controls: 0 for no effect and ±100 for the full control effect; nearly all actives have a fitted effect of over 15% in size. The method, boiled down: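 PGC/ERR reporter cells (NTP line) were seeded 2,000 per well, rested 6 h at 37 C/5% CO2, then pin-dosed with compounds in DMSO for 18 h at 37 C; luciferase read by One-Glo luminescence after 30 min at room temperature.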

Experiment [19] is described as follows: qHTS assay to identify small molecule agonists of the estrogen related receptor (ERR) signaling pathway from Tox21 library (AID 1224849; calls by dose curve; note: % is set by controls: 0 for no effect and ±100 for the full control effect; nearly all actives have a fitted effect of over 15% in size). Conditions: ERR reporter cell line, ONE-Glo luciferase, 18 h; at 92.4 µM (top of the series) unless noted. The method, boiled down: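 Tox21 compounds tested for ERR agonism in an NTP reporter cell line: 18 h treatment at 37 C, then ONE-Glo luminescence.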

Experiment [20] is described as follows: qHTS assay to identify small molecule antagonists of the estrogen related receptor (ERR) signaling pathway from Tox21 library (AID 1224848). The method, boiled down: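 First, 2,000 ERR cells per well were plated and held 6 h at 37 C/5% CO2. Next, compounds in DMSO were pinned in and left 18 h at 37 C. Finally, ONE-Glo was added and luminescence read after 30 min at room temperature.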

Structures are written as SMILES. Values without a mark were called inactive. Inconclusive results are not listed. Activity calls are given as the source filed them. Unless noted, calls come from the whole dose curve; as a rule, active = well fitted curve in the direction sought with a large enough effect in the repeat runs; inconclusive = weak or mixed curves; inactive = no such curve, though single readings can be large; an effect the other way counts as inactive or inconclusive.

Sequence of Thyrotropin receptor (Homo sapiens) (P16473 whole entry, looked up): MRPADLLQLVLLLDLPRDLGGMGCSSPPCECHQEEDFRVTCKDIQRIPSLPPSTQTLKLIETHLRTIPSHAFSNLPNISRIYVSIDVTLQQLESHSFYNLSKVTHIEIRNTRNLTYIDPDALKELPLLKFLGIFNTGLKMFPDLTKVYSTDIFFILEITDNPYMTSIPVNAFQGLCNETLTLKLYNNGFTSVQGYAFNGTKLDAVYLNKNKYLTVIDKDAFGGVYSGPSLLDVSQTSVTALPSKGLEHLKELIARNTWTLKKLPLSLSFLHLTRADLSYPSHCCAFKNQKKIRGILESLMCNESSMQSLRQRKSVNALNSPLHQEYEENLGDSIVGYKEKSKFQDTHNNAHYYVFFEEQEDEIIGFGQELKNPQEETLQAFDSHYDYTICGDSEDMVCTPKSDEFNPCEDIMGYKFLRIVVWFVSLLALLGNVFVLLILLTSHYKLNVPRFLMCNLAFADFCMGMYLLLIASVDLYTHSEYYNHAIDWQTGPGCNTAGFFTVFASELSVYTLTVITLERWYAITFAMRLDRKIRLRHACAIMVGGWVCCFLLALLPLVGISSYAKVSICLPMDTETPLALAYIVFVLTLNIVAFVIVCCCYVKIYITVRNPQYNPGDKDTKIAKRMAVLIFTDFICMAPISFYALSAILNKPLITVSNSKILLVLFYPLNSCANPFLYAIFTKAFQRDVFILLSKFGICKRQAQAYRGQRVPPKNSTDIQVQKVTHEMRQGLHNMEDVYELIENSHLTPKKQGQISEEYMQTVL

`CCCCCCC[N+](CC)(CC)CCCCc1ccc(Cl)cc1`: the Potency result in experiment [1], in experiment [2], in experiment [3], in experiment [4], in [5] and in experiment [6] was “inactive” throughout. In addition, the Potency entry in experiment [7] and in [9] was “inactive” each time. The Potency in experiment [8] was 1.9 µM (active).

As for `O=[N+]([O-])c1ccccc1Nc1ccccc1`, the Potency entry in [1], in experiment [2], in experiment [3], in [4], in experiment [10] and in experiment [5] was “inactive” each time. The Potency result in experiment [6], in [11], in experiment [7], in experiment [12], in experiment [9] and in experiment [13] was “inactive” throughout. The Potency entry in experiment [14] and in [15] was “inactive” throughout.

Consider `Nc1cc(C(F)(F)F)ccc1S`, for which the Potency entry in experiment [1], in [2], in experiment [16], in experiment [4], in experiment [18] and in experiment [7] was “inactive” throughout. The Potency result in experiment [12], in experiment [8], in experiment [9], in [13], in experiment [14] and in experiment [15] was “inactive” in each case. Besides, the Potency in experiment [17] was 29.8 µM (active). Moreover, the activity change, positive = activation in experiment [19] was -31.1% [at 42.5 µM].

Take `O=[N+]([O-])c1cc(Cl)c(Cl)c(Cl)c1Cl`: the Potency result in experiment [1], in experiment [2], in experiment [3], in experiment [16], in experiment [18] and in [10] was “inactive” in each case. The Potency result in [5], in [11], in [7], in experiment [12], in experiment [9] and in experiment [13] was “inactive” throughout. Moreover, the Potency entry in [15] was “inactive”. Besides, the activity change, positive = activation in experiment [19] was -25.7%.

With `COc1ccc(-c2ccc3cc(C(=O)O)ccc3c2)cc1C12CC3CC(CC(C3)C1)C2`, the Potency result in experiment [1], in experiment [2], in [16], in [4], in experiment [17] and in experiment [18] was “inactive” each time. The Potency entry in experiment [10], in [7], in experiment [9] and in experiment [14] was “inactive” each time. Besides, the Potency in experiment [5] was 13.4 µM (active); in [8] it was 5.35 µM (active). In addition, the activity change, positive = activation in experiment [19] is -10.4% [at 42.5 µM].

`O=CC=C(c1ccccc1)c1ccccc1`: the Potency result in experiment [1], in experiment [2], in [3], in experiment [12], in [9] and in experiment [13] was “inactive” throughout. Moreover, the Potency in experiment [8] was 17.5 µM (active).

Take `CCOc1ccc2nc3cc(N)ccc3c(N)c2c1`: the Potency entry in experiment [1], in experiment [2], in [16], in [10], in [6] and in experiment [7] was “inactive” each time. In experiment [9], the Potency entry is “inactive”. In addition, the Potency in experiment [3] is 2.66 µM (active); in experiment [12], 10.7 µM (active); in experiment [8] it was 15.1 µM (active); in [13], 8.49 µM (active); in experiment [14], 21.3 µM (active).

With `CC(NN)c1ccccc1` (stereo not drawn), the viability change, negative = cytotoxic in experiment [1] is -0.8% [at 19 µM]; in experiment [4], -1.05% [at 19 µM]. The activity change, negative = cytotoxicity in [2] was 5.95% [at 19 µM]; in [5], 1.2% [at 15.8 µM]; in [12], 1.66% [at 15.8 µM]; in [15] it was 0.13% [at 15.8 µM]. For the same compound, in experiment [3], the activity, negative = inhibition was 27.3% [at 19 µM]. Further, the activation in experiment [10] is -0.741% [at 19 µM]; in experiment [11], -1.03% [at 15.8 µM]. The activation (H2AX phosphorylation) in experiment [6] was -2.63% [at 31.6 µM]. Besides, in experiment [7], the Potency entry is “inactive”. The activity change, negative = cytotoxic in experiment [8] was 1.03% [at 15.8 µM]; in experiment [13] it was -0.13% [at 15.8 µM]. Also, in [9], the cytotoxicity was -1.54% [at 15.8 µM]. Further, the cytotoxicity increase in [14] was -15.6% [at 15.8 µM].

For `Cc1ccc(-n2nc(C(C)(C)C)cc2NC(=O)Nc2ccc(OCCN3CCOCC3)c3ccccc23)cc1`, the Potency result in experiment [1], in experiment [2], in experiment [3], in experiment [4], in experiment [18] and in experiment [11] was “inactive” throughout. In addition, the Potency result in experiment [7], in experiment [12], in [9], in [13] and in experiment [14] was “inactive” in each case. Further, the Potency in experiment [6] was 49.2 µM (active). Besides, the activity change, positive = activation in experiment [19] was -18.8% [at 42.5 µM].

For `NNc1nc(-c2ccc(N)cc2)cs1`, the Potency result in experiment [1], in experiment [2], in [3], in experiment [18], in experiment [5] and in [12] was “inactive” throughout. Besides, the Potency result in experiment [9], in experiment [13], in [14] and in [15] was “inactive” in each case. For the same compound, the Potency in experiment [4], in experiment [17] and in experiment [20] was 61.1 µM (active) each time. For the same compound, the activity change, positive = activation in experiment [19] was -40.8%.

As to `c1ccc(CSCc2ccccc2)cc1`, the Potency entry in experiment [1], in [2], in experiment [3], in [4], in [6] and in experiment [11] was “inactive” throughout. Besides, the Potency result in experiment [7], in [12], in [8], in experiment [9], in experiment [13] and in experiment [14] was “inactive” each time. Also, the Potency result in experiment [15] was “inactive”.

Values taken from PubChem BioAssay (Tox21).
